From PubChem BioAssay AID463212 (Sanford-Burnham Center for Chemical Genomics, 2010) come the findings set out here.

Molecules are shown by their SMILES. Among all 330,000 compounds or so, about 4,400 (1.3%) were called active. The full list was thinned out, with actives kept by preference. A number with no mark means an inactive call.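 Rule for the calls: active = growth inhibition of the mutant yeast at or above 50%; inactive = the rest.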

This test can be described thus: growth inhibition of tim23-1 ts yeast – luminescence, uHTS, primary screen (AID 463212).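 Note: temperature-sensitive mutant grown at 25 °C; plate controls were DMSO-treated mutant yeast for no effect and medium wells lacking yeast for full effect.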 Particulars: S. cerevisiae tim23-1 growth, BacTiter-Glo luminescence, 24 h; at 20 µM; hits give high values.
Usually inhibition stands for the relative decrease from the control value, in per cent. Regarding `C#CCOc1ccc(/C=C2/C(=O)ON=C2C)cc1OCC`, the inhibition was 28.2%. The result for `COc1ccc(N(Cc2cc3ccc(C)cc3[nH]c2=O)S(=O)(=O)c2ccccc2)cc1` reads 48.9%; that for `O=C(CC1CCCCC1)NCc1ccccc1`, 14.8%.

`Cc1[nH]c2ccccc2c1-c1ccc(Cl)nn1`: the inhibition was 5.43%.

Turning to `OCCN1CCN(c2nnc(-c3ccccc3)c3ccccc23)CC1`, the inhibition is -13.1%. For `C/C(=N\NC(=S)NCc1ccccc1)c1ccc(Cl)cc1` the value was 56% (active); for `CN(c1ccccc1)S(=O)(=O)c1cccc(NC(=O)Cc2c(F)cccc2Cl)c1`, 23.3%; for `COC(=O)c1sccc1NN1C(=O)c2ccccc2C1=O`, 13.6%. The result for `CC(=O)N/C(=C/c1ccc(OC(F)F)cc1)C(=O)O` reads 0.72%.

`CCN1CCc2nc(NC(=O)c3cc(F)c(F)cc3Cl)sc2C1`: the inhibition was 4.64%. The result for `CCC(C)n1c(-c2cc(OC)c(OC)c(OC)c2)nc2nc3ccccc3nc21` (stereo not drawn) reads 19.1%; that for `CC(=O)c1ccc(NC(=O)C2CCCN2S(=O)(=O)c2cccs2)cc1` (stereo not drawn), 14.8%; that for `COc1ccc(OC)c(NC(=O)CN(Cc2ccc(Cl)cc2)S(C)(=O)=O)c1`, 9.4%. For `CC(C)NC(=O)/C(C#N)=C\c1ccc(N(C)C)c(Br)c1` the value was 61% (active); for `Cc1cc(N2CCOCC2)nc2ccc(NC(=S)N3CCN(Cc4ccccc4)CC3)cc12`, 7.08%. For `O=C(NC(=S)NC1CCSC1=O)c1ccccc1F` (stereo not drawn) the value was -11.9%.

Consider `COc1ccc2sc(-c3ccccc3OC)c(-c3ccc(OCCN4CCCC4)cc3)c2c1`, for which the inhibition was -0.331%. For `Cc1cc(OC(=O)c2c(Cl)cccc2Cl)nc(C)n1` the value was 23.1%. For `C/C(=N\N(C)C)c1ccc(OCCOc2ccc([N+](=O)[O-])cc2)cc1` the value was 20.4%; for `Oc1c(Cl)cc(Cl)cc1/C=N/c1ncn[nH]1`, 31.4%.

As to `COc1ccc(CC2c3cc(OC)c(OC)cc3CC[N+]2(C)CCC(=O)OCCCCCOC(=O)CC[N+]2(C)CCc3cc(OC)c(OC)cc3C2Cc2ccc(OC)c(OC)c2)cc1OC` (stereo not drawn), the inhibition is 3.67%.

As to `CCc1nnc(NS(=O)(=O)c2ccc(NC(=S)NC(=O)c3cccs3)cc2)s1`, the inhibition is 18.7%. For `COc1ccc(-c2onc(C)c2-c2ccc3c(c2)OCCO3)c(O)c1` the value was 28.1%; for `O=C(c1cc(-c2ccc(O)cc2)on1)N1CCOCC1`, 12.7%; for `CCOC(=O)c1c(NC(=O)c2ccc(S(=O)(=O)N(C)CC3CCCO3)cc2)sc2c1CC(C)(C)NC2(C)C` (stereo not drawn), 24%. For `COc1cc(NC(=O)c2cccs2)ccc1NC(=O)c1ccccc1Cl` the value was 55.3% (active); for `O=C(Nc1ccccc1)/C(=C\c1ccco1)NC(=O)c1ccco1`, 17%; for `O=C(c1ccc(S(=O)(=O)NCc2ccco2)cc1)N1CCN(c2ccccc2)CC1`, 19.3%. The result for `CC1CCCN(CCCNC(=O)CN2C(=O)COc3ccc(S(=O)(=O)N4CCOCC4)cc32)C1` (stereo not drawn) reads -34.2%; that for `COC(=O)c1cc(OCC(=O)NC2CCCc3ccccc32)cc(C(=O)OC)c1` (stereo not drawn), 16.8%. Take `COC(C[C@@H]1O[C@@H]1C(=O)[C@H](C)OCc1ccccc1)OC`: the inhibition is -16.7%. For `COc1ccc(C(=O)NC(=S)NC2CCCCC2)cc1` the value was 63.3% (active). Take `CCC(=O)N1CCN(c2ccccc2NC(=O)COc2cccc(C)c2C)CC1`: the inhibition is 13.7%. Regarding `O=C(c1ccncc1)N1CCN(S(=O)(=O)c2cccc([N+](=O)[O-])c2)CC1`, the inhibition is 3.41%. For `Cc1cccc(-c2nc3ccccc3c(=O)n2NC(=O)Cc2ccc(Cl)cc2)c1` the value was 23.4%; for `COc1ccc(N(CC(=O)NC2CCCCC2)S(=O)(=O)c2c(C)[nH]c(=O)[nH]c2=O)cc1`, 6.85%; for `Cc1c(NC(=O)c2cc(-c3ccc(Cl)s3)nc3ccccc23)c(=O)n(-c2ccccc2)n1C`, 25.7%. The result for `COc1cc(SC)ccc1C(=O)Nc1nc(C)cs1` reads 51.1% (active). The result for `COC(=O)c1cn(C)c2ccc(S(=O)(=O)N3CC(C)CC(C)C3)cc2c1=O` (stereo not drawn) reads 17.1%; that for `Cc1cc(C)cc(NC(=O)C2CCCN2S(=O)(=O)c2cccc3cccnc23)c1` (stereo not drawn), 47.9%. Take `COCCNc1ccc(-c2n[nH]c(=O)c3ccccc23)cc1[N+](=O)[O-]`: the inhibition was 1.96%. For `O=C1Cc2ccccc2Sc2ccc(Cl)cc21` the value was 28.6%; for `CC(=O)c1ccc(NC(=O)c2ccc(-n3cncn3)c([N+](=O)[O-])c2)cc1`, -6.94%; for `COc1cccc(Oc2ccc(N)cc2)c1`, 8.39%. For `O=C(NCC(=O)N(CC1CCCO1)C(C(=O)NC1CCCCC1)c1ccccc1)c1ccco1` (stereo not drawn) the value was 14.7%; for `O=C(O)C1CCCN(CCC=C(c2ccccc2)c2ccccc2)C1` (stereo not drawn), 4.65%. For the compound `COc1ccc2c(c1)C(NS(=O)(=O)OCC(Cl)(Cl)Cl)CCC2` (stereo not drawn), the inhibition was 55.4% (active).

As to `Cc1cccc(CC(=O)N2CCN=C2SCc2ccc([N+](=O)[O-])cc2)c1`, the inhibition was -3.28%. Consider `CCc1cc(=O)oc2c(C)c(OCC(=O)N3CC[C@@]4(O)CCCC[C@H]4C3)ccc12`, for which the inhibition was 2.55%. With `CCc1nnc(NS(=O)(=O)c2ccc(NC(=S)NC(=O)/C=C/c3cccs3)cc2)s1`, the inhibition is 96.1% (active).

On to `CC(=O)Nc1ccc(Nc2cc(C)nc(Nc3ccc(NC(C)=O)cc3)n2)cc1`, for which the inhibition was 8.84%.

As for `Cc1cc2ncn(CCCCOc3ccccc3)c2cc1C`, the inhibition is 51.5% (active). With `CC(CC(=O)N1CCN(S(=O)(=O)c2ccccc2)CC1)n1cncn1` (stereo not drawn), the inhibition is 7.53%. The result for `CCOc1ccccc1NC(=O)c1cc(S(=O)(=O)N2CCC3(CC2)OCCO3)ccc1F` reads 24.5%. The result for `N#Cc1ccccc1S(=O)(=O)N1CCN(Cc2c(O)ccc3ccccc23)CC1` reads 21.3%; that for `Oc1ccc(-c2nnc(Nc3ccccc3)c3ccccc23)cc1`, -5.13%; that for `COC(=O)N/N=C/c1ccc(-c2ccc(Cl)c(Cl)c2)o1`, 54.7% (active).

`COc1ccc(NC(C)=O)cc1NC(=O)CN1CCN(C2c3ccccc3-c3ccccc32)CC1`: the inhibition is 26.8%.

Consider `Cc1nnc(NC(=O)CSc2nc(C3CCCCC3)nc3ccccc23)s1`, for which the inhibition was -0.646%. For `CCOc1ccccc1/C=c1\sc2nc(-c3ccco3)nn2c1=O` the value was 52.2% (active); for `COc1ccccc1CCCNC(=O)C1CCC(=O)N(CCN2CCOCC2)C1` (stereo not drawn), -0.497%; for `CN(C(=O)CC(NC(=O)c1ccccc1)(c1ccccc1)c1ccccc1)c1ccccc1`, 51.5% (active).

For the compound `CC(C)c1ccc(S(=O)(=O)NC2CCCC2)cc1`, the inhibition is 23.4%. The result for `COc1ccc(C(=O)COC(=O)CN2C(=O)C3CC=CCC3C2=O)c(OC)c1` (stereo not drawn) reads 12.1%; that for `CC(=O)N1CC(=O)N(CC(=O)Nc2ccc(Br)cc2)C1=S`, 10.5%; that for `COc1ccc(CN(C)C(C)C(=O)NC2CCCc3ccccc32)cc1` (stereo not drawn), 24.3%. For `CCc1ccc(C(=O)NC(=S)Nc2ccccc2N2CCOCC2)cc1`, the inhibition is 53.9% (active). The result for `Nc1cc(OC(=O)c2ccccc2Br)nn1S(=O)(=O)c1ccccc1` reads 37.3%; that for `CCCCCCc1cc2cc(-c3nnc(-c4ccccc4)o3)c(=O)oc2cc1O`, 7.67%; that for `N/C(=N\OC(=O)CCc1ccccc1)c1cccnc1`, 18.1%. As for `CCn1c(CSc2nncn2-c2ccc(OC)cc2)nc2cc(S(=O)(=O)N(C)C)ccc21`, the inhibition is 8.84%.

Consider `CCN(CC)C(=O)CSc1nc2ccccc2n1CC(=O)N1CCN(c2ccccc2OC)CC1`, for which the inhibition was 12.6%. For `COc1cccc(CN2C(=O)CCC2(C)C(=O)NC2CCCCCC2)c1` (stereo not drawn) the value was -1.86%. On to `O=C(Nc1cccc(F)c1)NC1CCCCCCC1`, for which the inhibition is 50.3% (active). For `N#C/C(=C\c1cccnc1)C(=O)Nc1ccc(SC(F)F)cc1` the value was 76.7% (active); for `COc1cc(/C=C2\SC(=O)NC2=O)ccc1OCc1ccc(Cl)nc1`, -2.95%.

On to `Cc1ccccc1-n1nc(SCC(=O)O)sc1=S`, for which the inhibition is -2.14%.

On to `O=S(=O)(Nc1ccc(-c2ccc(N3CCOCC3)nn2)cc1)c1cc(Cl)ccc1Cl`, for which the inhibition is 36%. The result for `Cc1cc(N2CCN(C)CC2)nc2ccc(NC(=S)N3CCOCC3)cc12` reads 12.1%; that for `Cc1ccc(Oc2cnn(-c3ccccc3)c(=O)c2Br)cc1`, 55.2% (active); that for `CC(Oc1cccc(NC(=O)c2cccs2)c1)C(=O)c1ccccc1` (stereo not drawn), 34.3%.

Take `CC(=NCc1ccco1)C1=C(O)c2ccccc2C1=O`: the inhibition was 50.3% (active). For `CSc1ccccc1NC(=O)c1cc(C2CC2)on1` the value was 15.5%. The result for `CCOc1ccccc1NC(=O)Cn1nnc(C(=O)NCc2cccs2)c1N` reads 0.467%. The result for `CC1=NOC(=O)/C1=C\c1ccccc1` reads 16.8%; that for `Cc1cccc(CS(=O)(=O)c2ncc(Cl)c(C(=O)Nc3ccc(F)cc3)n2)c1`, 39.1%; that for `Nc1cc(N)nc(SCC(=O)Nc2cccc(S(=O)(=O)N3CCCCC3)c2)n1`, -8.43%. Turning to `O=C(O)c1ccc(/C=N/NC(=S)NCc2ccccc2)cc1`, the inhibition is -1.86%. Regarding `CCOC(=O)C1CSC(CC(=O)Nc2ccc(OCC)cc2)C(=O)N1` (stereo not drawn), the inhibition was 4.52%. For `O=C1C(=O)N(CCCO)C(c2ccccc2)/C1=C(\O)c1ccc(Br)cc1` (stereo not drawn) the value was 6.61%; for `Cc1ccccc1C1=N/C(=C/c2cccnc2)C(=O)O1`, 51.8% (active).

As for `O=C(CNC(=O)c1ccc(Cl)cc1Cl)NCC(=O)Nc1ccccc1N1CCOCC1`, the inhibition is 3.5%. For the compound `COC(=O)[C@]1(C)N[C@H](c2ccc(-c3ccc(Cl)c(Cl)c3)cc2)[C@@H]2C(=O)N(C)C(=O)[C@@H]21`, the inhibition is 30.7%.
